Compounds without any hit were thinned out: in the full panel of roughly 83,000, 20% have a hit.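 For each line, cells grew in 96-well plates with the test compound present at a single concentration for 48 hours.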 A number with no mark means an inactive call. Calls of active or inactive are those of the source. Rule for the calls: active = growth percent below 10; inactive = the rest.
Tests used:
Assay in all cases: NCI-60 one-dose screen, 48 h (100 = growth as untreated, 0 = no growth, -100 = all killed)
Details in all cases: 10 µM unless noted
SK-MEL-2 melanoma = tested on: SK-MEL-2 melanoma
EKVX NSCLC = tested on: EKVX NSCLC
SN12C renal = tested on: SN12C renal
UO-31 renal = tested on: UO-31 renal
TK-10 renal = tested on: TK-10 renal
ACHN renal = tested on: ACHN renal
A498 renal = tested on: A498 renal
CCRF-CEM leukemia = tested on: CCRF-CEM leukemia
MOLT-4 leukemia = tested on: MOLT-4 leukemia
SR leukemia = tested on: SR leukemia
RPMI-8226 leukemia = tested on: RPMI-8226 leukemia
OVCAR-8 ovarian = tested on: OVCAR-8 ovarian
OVCAR-5 ovarian = tested on: OVCAR-5 ovarian
OVCAR-4 ovarian = tested on: OVCAR-4 ovarian
SK-OV-3 ovarian = tested on: SK-OV-3 ovarian
IGROV1 ovarian = tested on: IGROV1 ovarian
OVCAR-3 ovarian = tested on: OVCAR-3 ovarian
HS 578T breast = tested on: HS 578T breast
NCI/ADR-RES ovarian = tested on: NCI/ADR-RES ovarian
T-47D breast = tested on: T-47D breast

SMILES | growth (SK-MEL-2 melanoma) | growth (EKVX NSCLC) | growth (SN12C renal) | growth (UO-31 renal) | growth (TK-10 renal) | growth (ACHN renal) | growth (A498 renal) | growth (CCRF-CEM leukemia) | growth (MOLT-4 leukemia) | growth (SR leukemia) | growth (RPMI-8226 leukemia) | growth (OVCAR-8 ovarian) | growth (OVCAR-5 ovarian) | growth (OVCAR-4 ovarian) | growth (SK-OV-3 ovarian) | growth (IGROV1 ovarian) | growth (OVCAR-3 ovarian) | growth (HS 578T breast) | growth (NCI/ADR-RES ovarian) | growth (T-47D breast)
COc1cc(-c2nn(-c3ccc(Br)cc3)cc2CO)ccc1O | 100% | 92.5% | 97.1% | 59.9% | 110% | 100% | 77.2% | 54.9% | 57.1% | 65.4% | 84.6% | 94.9% | 101% | 94.7% | 105% | 115% | 103% | 88.9% | 99.3% | 80.3%
O=C(Nc1nccs1)c1noc2ccccc12 | 109% | 88.6% | 97.1% | 86.1% | 133% | 96.9% | 101% | 85.7% | 96.8% | 87% | 90.4% | 94.7% | 103% | 88.4% | 92.2% | 84.1% | 110% | 97% | 106% | 57.5%
COc1cc(C2=NN(c3ccccc3)C(c3cccc(Nc4ccnc5cc(C(F)(F)F)ccc45)c3)C2)cc(OC)c1OC (stereo not given) | 86.6% | 85.2% | 97.1% | 61.4% | 78.2% | 95.2% | 89.9% | 84.1% | 65.3% | 56.9% | 65.1% | 91.7% | 104% | 91% | 94.7% | 77.9% | 88.1% | 99% | 80.9% | 76.5%
CC(C)C[C@H](C(=O)O)N(C)C(=O)[C@@H]1CCCN1C(=O)[C@H](C)OC(=O)[C@H](CCC(N)=O)NC(=O)[C@@H]1CCC(=O)N1 | 110% | 94.1% | 97.1% | 88.3% | 105% | 106% | 107% | 102% | 111% | 94.4% | 108% | 103% | 100% | 86.8% | 92.8% | 114% | 103% | 107% | 111% | 86.8%
C=C(C)[C@@H]1CC[C@]2(C(=O)OCCOCCOCC[P+](c3ccccc3)(c3ccccc3)c3ccccc3)CC[C@]3(C)[C@H](CC[C@@H]4[C@@]5(C)CC[C@H](C)C(C)(C)[C@@H]5CC[C@]43C)[C@@H]12 | -71.3% (active) | -67.2% (active) | -75.9% (active) | -89.8% (active) | -88.6% (active) | -92.6% (active) | -93.7% (active) | -63% (active) | -75.4% (active) | -56.8% (active) | -59.3% (active) | -81.3% (active) | -72.2% (active) | -85.6% (active) | -96.9% (active) | -70.5% (active) | -91.7% (active) | -39.2% (active) | -59.8% (active) | -68.5% (active)
COc1cc(C2=NNC(c3ccc(N(C)C)cc3)C2)cc(OC)c1OC (stereo not given) | 60.9% | 44.4% | 49.3% | 38.9% | 59.2% | 50.6% | -8.21% (active) | 17% | 37.1% | -5.74% (active) | 16% | 24.7% | 30.4% | 52.2% | 19.5% | 35.4% | 5.84% (active) | -21.7% (active) | -20.7% (active) | 45.8%
COc1ccccc1N1CCN(CCCOc2ccc(C(=O)/C=C3/C(=O)Nc4ccccc43)cc2)CC1 | 72.2% | 53.5% | 69.7% | 44.5% | 87.1% | 74.2% | 88.6% | 15.6% | 18.6% | 19.8% | 34.9% | 65.9% | 32.4% | 45.2% | 79.7% | 67.7% | 66.1% | 26.7% | 73% | 33.3%
N#Cc1c(NC(=O)c2cccs2)[n+]([O-])c2cc(C(F)(F)F)ccc2[n+]1[O-] | 55.8% | 87.1% | 108% | 80.5% | 104% | 102% | 123% | 94.7% | 75.9% | 79.8% | 95.5% | 95.4% | 111% | 94.1% | 97.2% | -54.2% (active) | 81.9% | 84.5% | 107% | 90.2%
COc1ccc(N(C)c2nc(Cl)nc3ccn(C)c23)cc1 | 19.3% | 43.1% | 23% | 45% | 67.7% | 21.9% | -9.23% (active) | 8.02% (active) | 9.94% (active) | 11.3% | 6.35% (active) | 0.816% (active) | 30.6% | 36.6% | 7.76% (active) | 26.1% | -12.3% (active) | 36.8% | 3.41% (active) | 74.9%
CN1CCN(C(=O)[C@@]2(C)CC[C@]3(C)CC[C@]4(C)C(=CC[C@@H]5[C@@]6(C)CC[C@H](OC(=O)c7cccnc7)C(C)(C)[C@@H]6CC[C@]54C)[C@@H]3C2)CC1 | 101% | 76.3% | 80.4% | 74.1% | 116% | 77.7% | 92.1% | 1.45% (active) | 31.9% | -26.9% (active) | 6.97% (active) | 60.2% | 78.7% | 35.2% | 79.3% | 88.2% | 80.9% | 76.8% | 77.6% | 57.6%
COc1ccc2c(c1)Oc1nc(N)c(C#N)c(N)c1C2Sc1ccc(O)cc1 (stereo not given) | 87.5% | 77.7% | 89.4% | 68.3% | 98.5% | 94.2% | 91.4% | 16.5% | 34.7% | 13.7% | 53.4% | 102% | 118% | 88.8% | 104% | 62% | 79.7% | 109% | 106% | 50.7%
CC(=O)OC[C@]12CC[C@@H](c3cn(Cc4ccc(Cn5cc([C@@H]6CC[C@]7(COC(C)=O)CC[C@]8(C)[C@H](CC[C@@H]9[C@@]%10(C)CC[C@H](OC(C)=O)C(C)(C)[C@@H]%10CC[C@]98C)[C@@H]67)nn5)cc4)nn3)[C@@H]1[C@H]1CC[C@@H]3[C@@]4(C)CC[C@H](OC(C)=O)C(C)(C)[C@@H]4CC[C@@]3(C)[C@]1(C)CC2 | 97% | 104% | 106% | 90.7% | 95.1% | 97.1% | 105% | 102% | 97.1% | 98% | 108% | 92% | 102% | 109% | 100% | 105% | 97.4% | 97.2% | 102% | 87.1%
COc1ccc2nc3c(n2c1)C(=O)C(=O)c1ccccc1-3 | -74.7% (active) | -53.6% (active) | -88.1% (active) | -64.4% (active) | 48.4% | -51.3% (active) | 68.7% | 20.8% | 2.85% (active) | -1.54% (active) | -0.676% (active) | 9.51% (active) | -79.9% (active) | -81.3% (active) | 24.8% | 0.7% (active) | -22.8% (active) | -6.35% (active) | -7.37% (active) | 21.4%
O=c1[nH]nc(-c2ccc(Br)cc2)c2sc(NC(=S)Nc3ccc(Cl)cc3)nc12 | 101% | 89.8% | 109% | 89.2% | 123% | 102% | 100% | 98.4% | 105% | 106% | 101% | 95.4% | 97.3% | 91.5% | 96.9% | 81.1% | 104% | -1.82% (active) | 80% | 85.9%
